Compounds without any hit were thinned out: in the full panel of roughly 83,000, 20% have a hit.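 Single-concentration screen, 48 h exposure, 96-well plates. Endpoint: percent growth. Below 10 = active.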 A number with no mark means an inactive call. Calls of active or inactive are those of the source.

Experimental findings from PubChem BioAssay (NCI) are described below.

Holding throughout (assay): NCI-60 one-dose screen, 48 h (100 = growth as untreated, 0 = no growth, -100 = all killed)
Holding throughout (details): 10 µM unless noted

Assay [1] concerns SK-MEL-2 melanoma.
The test system of assay [2] is EKVX NSCLC.
Assay [3] has as its system SN12C renal.
Assay [4] concerns UO-31 renal.
The subject of assay [5] is TK-10 renal.
The test system of assay [6] is ACHN renal.
The test system of assay [7] is CAKI-1 renal.
Assay [8] relates to A498 renal.
The subject of assay [9] is CCRF-CEM leukemia.
The test system of assay [10] is MOLT-4 leukemia.

Turning to `C=C(C)[C@@H]1C[C@@H]2Cc3ccc(Cl)c(C)c3N1O2`, the growth in assay [1] was 96.4%; in assay [2], 86.2%; in assay [3], 97.3%; in assay [4], 99.3%; in assay [5], 53.8%; in assay [6] it was 96.8%. In addition, the growth in assay [7] was 89.8%; in assay [8], 83.2%; in [9], -68.9% (active); in assay [10], -2.28% (active).
For `Cn1cc(-c2cnc3ccc(NC(=O)Nc4ccc(F)c(Br)c4)cc3n2)cn1`, the growth is -3.42% (active) in [1]; 29.7% in assay [2]; 46.1% in assay [3]; 16.9% in assay [4]; 52% in assay [5]; 20.2% in [6]. For the same compound, the growth in [7] was 12.8%; in assay [8] it was 16.5%; in [9], 4.33% (active); in assay [10], -21.2% (active).
As to `O=C1c2c(Cl)c(Cl)c(Cl)c(Cl)c2C(=O)C2(Cl)CC=CCC12Cl` (configuration not stated), the growth in [1] is -49.4% (active); in assay [2], 98.7%; in [3], 24.4%; in [4], 17.9%; in assay [5], -92.5% (active); in [6], -81% (active). Also, the growth in assay [7] is -15.1% (active); in assay [8], 104%.
With `CCCCN(CCCC)c1ccc(C(=N)c2ccc(N(CCCC)CCCC)cc2)cc1`, the growth is -79.1% (active) in assay [1]; -13.9% (active) in [2]; -94.1% (active) in assay [3]; -71.1% (active) in assay [4]; -83.9% (active) in [5]; -100% (active) in [6]. Besides, the growth in assay [7] was -37.6% (active); in assay [8], -25.7% (active).
`N=c1ccc2nc3ccc(N)cc3sc-2c1`: the growth in assay [1] is 50.9%; in assay [2], 47.9%; in assay [3], 6.7% (active); in assay [4], 69.1%; in assay [5] it was 11.9%; in [6], 55.2%. In addition, the growth in assay [7] was 46.4%; in [8], 70.6%; in assay [9], 21.3%; in [10] it was 8.58% (active).
Turning to `COc1ccc(Nc2[nH]n3c(=O)cc(-c4ccccc4)nc3c2C(=O)Nc2ccc(C)cc2)c(OC)c1`, the growth in assay [1] is 103%; in assay [2], 89.8%; in assay [3], 85.9%; in [4], 74.7%; in assay [5], 108%; in assay [6], 88.5%. The growth in assay [7] was 90.4%; in assay [8], 108%; in [9], 66.5%; in [10] it was 69.4%.
As for `CCOC(=O)c1c(NS(=O)(=O)c2ccc(C)cc2)sc2c1CCC1(C2)OCCO1`, the growth in assay [1] is 90.3%; in assay [2], 94.6%; in assay [3], 95.1%; in assay [4], 82.6%; in [5], 120%; in [6], 95.1%. Moreover, the growth in assay [7] was 85.1%; in assay [8], 98%; in assay [9] it was 96.2%; in [10], 85.8%.
On to `COc1cc(-c2ncn(/C=C\C(=O)OC(C)C)n2)cc(C(F)(F)F)c1`, for which the growth is -10% (active) in [1]; 43.6% in assay [2]; 12.9% in assay [3]; 3.53% (active) in [4]; -8.8% (active) in [5]; 11.5% in assay [6]. Also, the growth in [7] is 14.3%; in assay [8] it was -53.8% (active); in assay [9], 11.5%; in assay [10], 2.48% (active).
In the case of `Cc1ccc2[nH]c(=O)c3c(c2c1)Oc1ncn2nc(-c4ccco4)nc2c1C3c1ccc(Cl)cc1` (configuration not stated), the growth in [1] was 95.6%; in assay [2], 90.9%; in assay [3], 96.2%; in [4], 84.9%; in [5], 107%; in assay [6], 94.6%. In addition, the growth in assay [7] was 91.9%; in [8] it was 96.8%; in [9], 97.4%; in assay [10] it was 103%.
As for `CN(C)CC(C(=O)c1ccccc1)c1ccccc1` (configuration not stated), the growth is 34.7% in assay [1]; 89.6% in [2]; 31.2% in assay [3]; 41.3% in assay [4]; -20% (active) in assay [5]; -41.5% (active) in assay [6]. Moreover, the growth is -2.87% (active) in assay [7] and 99.7% in assay [8].
In the case of `Nc1ccc(C(=O)CSc2nc3ccccc3[nH]2)cc1`, the growth in [1] was 121%; in assay [2], 81.7%; in assay [3] it was 102%; in assay [4] it was 87.5%; in assay [5], 109%; in assay [6], 110%. Also, the growth is 96.1% in assay [7], 87.5% in [8], 106% in assay [9] and 124% in assay [10].
Take `O=C(N/N=C/C=C\c1ccccc1)C(=O)N/N=C/C=C/c1ccccc1`: the growth in [1] is 109%; in [2] it was 111%; in assay [3], 92.6%; in assay [4], 91.3%; in assay [5], 104%; in assay [6] it was 125%. The growth in [7] is 105%; in assay [8] it was 127%; in assay [9], 108%; in assay [10] it was 109%.
`Cc1ccc(NS(=O)(=O)c2cc(C)ccc2C)cc1`: the growth was 20.3% in assay [1]; 55.4% in [2]; 60.8% in assay [3]; 65.5% in [4]; 58.5% in assay [5]; 70.7% in assay [6]. The values for the growth in [7] and in [8] were 25.3% and 38.7%, respectively.
As for `Cc1ccc(S(=O)(=O)n2cc(C(=O)C(=O)N3CCOCC3)c3ccccc32)cc1`, the growth in assay [1] was 97%; in assay [2] it was 88%; in assay [3], 87.8%; in assay [4], 59.7%; in assay [5] it was 94.6%; in [6], 83.9%. In addition, the growth was 80.1% in [7], 118% in assay [8], 93.6% in assay [9] and 81.5% in assay [10].
